UBC13 inh – human UBC13 polyubiquitination inhibition; P61088; UBC13 polyubiquitin chain formation, TR-FRET; inhibition, % at 20 µM; 330,000 tested, 0.47% active; AID 485273; in the data active = inhibition above about 45%, passing the limit was not always enough
Target sequence (P61088 whole entry, looked up): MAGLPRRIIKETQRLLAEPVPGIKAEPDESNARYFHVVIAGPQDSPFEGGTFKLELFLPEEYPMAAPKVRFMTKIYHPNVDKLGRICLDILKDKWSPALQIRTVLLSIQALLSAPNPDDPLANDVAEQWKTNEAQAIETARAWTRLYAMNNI
SUMO HTRF inh – blocks human SUMOylation mediated by UBC9; HTRF SUMOylation assay, SAE1/SAE2 + UBC9, in vitro; inhibition, % at 35 µM; AID 2006; P63279; 290,000 tested, 0.36% active; in the data active = inhibition above about 50%, passing the limit was not always enough
Target sequence (P63279 whole entry, looked up): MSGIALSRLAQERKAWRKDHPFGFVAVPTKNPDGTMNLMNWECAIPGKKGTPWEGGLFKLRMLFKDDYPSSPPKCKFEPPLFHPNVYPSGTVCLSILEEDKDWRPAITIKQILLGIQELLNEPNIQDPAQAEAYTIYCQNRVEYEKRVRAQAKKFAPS
NR3A LBD binder – modulators (binders) of human NR3A ligand-binding domain; NR3A LBD differential scanning fluorimetry, Tm shift; 0% = protein alone, 100% = glycine-bound protein; Tm shift relative to glycine control, % at 25 µM; 340,000 tested, 2.5% active;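 active = melting temperature shift of at least 10% of the positive control shift, at one fixed dose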
HGIII-sPLA2 inh – Inhibits HGIII-sPLA2 liposome hydrolysis, primary screen; Q9NZ20; QFRET BODIPY PC-A2 liposome hydrolysis, fluorescence; inhibition, % at 12.2 µM; 370,000 tested, 0.56% active; AID 743126;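 active = inhibition above mean plus 3 SD of compounds lying within the high and low control bounds, cut at about 19% in these data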;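 note: 0% = median of test compound wells and 100% = no enzyme DMSO wells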
Starred values were filed as active, the others as inactive; . = no result shown. Only some compounds are listed: those with a hit (about 3.3% of all), similar ones and a draw of the others.

SMILES	UBC13 inh	SUMO HTRF inh	NR3A LBD binder	HGIII-sPLA2 inh
O=C(Nc1ccccc1)c1nc[nH]c1C(=O)NCCCCCCNC(=O)c1[nH]cnc1C(=O)Nc1ccccc1	-17	.	14*	11
COc1cccc(N2CCN(C(=O)CN3C(=O)NC(C)(c4ccc5ccccc5c4)C3=O)CC2)c1 (configuration not stated)	2	.	19*	-12
C/C=C/C(=O)N1CCC(C(=O)NC2CCCc3ccccc32)CC1 (configuration not stated)	.	.	.	1
Cc1c(Cl)ccc2c1NC(=O)[C@]21N[C@@H](Cc2ccccc2)[C@H]2C(=O)N(c3ccc(F)cc3)C(=O)[C@H]21	8	-16	13*	-38
CSc1ccc(/C=N/NC(=O)c2cccs2)cc1	5	20	13*	-7
CCCc1c(C)nn(-c2ncccc2[N+](=O)[O-])c1C	-5	-4	-2	0
COc1ccc(CCN(Cc2cccs2)S(=O)(=O)c2ccc(F)cc2)cc1OC	.	.	.	-10
CC(C)c1ccc(NCCC(=O)c2cccs2)cc1	-16	6	0	27*
COc1ccc(/C=N/Nc2nonc2N)cc1	8	-6	17*	-4
COc1ccc(/C=C(\C#N)c2nc3ccccc3[nH]2)cc1O	-24	21	7	-13
c1ccc(-c2nn(Cc3ncco3)c3ccccc23)cc1	.	.	.	-3
COC(=O)[C@]12C[C@H](CC(=O)N3CCCC3)C(=O)N(CCC3=CCCCC3)C1=C[C@H](C1CCCC1)O[C@@H]2C	.	.	.	9
CC(=O)CC[C@@H]1CC[C@]2(CCCN(C(=O)c3ccccc3)C2)O1	.	.	.	0
CCn1c(COc2ccc(C)cc2)nnc1SCC(=O)c1ccc(-c2ccccc2)cc1	.	.	.	-26
C#CCCCN([C@@H](CC(C)C)C(=O)OC)S(=O)(=O)c1ccccc1Br	.	.	.	1
COc1cc(/C=C2\Oc3cc(O)ccc3C2=O)ccc1O	-62	13	-3	-25
S=C(NCc1ccccc1)NCc1ccc(CNC(=S)NCc2ccccc2)cc1	-3	13	20*	-54
N#Cc1ccc(C(=O)Nc2cc(S(=O)(=O)Nc3ccc(Cl)cc3)ccc2N2CCCCC2)cc1	-10	11	22*	0
O=C1Nc2ccccc2SC1c1ccccc1 (configuration not stated)	.	-1	1	-2
Cc1cc(C(=O)Nc2ccc(N3CCCC3)c(Cl)c2)ccc1[N+](=O)[O-]	-15	-15	-25	3
CCOC(=O)C1=C(CC)OC(N)=C(C#N)C1c1ccsc1 (configuration not stated)	-9	-2	-4	-22
O=C(CSc1ccccc1)Nc1ccc2sccc2c1	3	11	17*	-14
O=C(N/N=C/c1cn(-c2cccs2)nc1-c1ccccc1)c1ccccc1Br	-7	-5	11*	-6
CCNS(=O)(=O)c1ccc(NC(=O)Nc2ccccc2OC)cc1	6	16	14*	-26
COc1ccc(CNCCS(=O)(=O)NN2CCOCC2)cc1	.	.	17*	1
SMILES	UBC13 inh	SUMO HTRF inh	NR3A LBD binder	HGIII-sPLA2 inh
Cc1ccc(-c2noc(CCC(=O)NCCN3CCN(Cc4ccccc4)CC3)n2)cc1	8	-32	0	-4
COc1ccc(OCCn2nnc(-c3ccc(Cl)cc3)n2)cc1	-2	12	15*	2
CC(OC(=O)c1ccc(NS(=O)(=O)c2ccc3[nH]c(=O)[nH]c3c2)cc1)C(N)=O (configuration not stated)	-4	0	2	-4
CC(=O)Nc1ccc(-c2csc(Nc3cccc(C)n3)n2)cc1	.	1	26*	-21
Cc1ccc(OCC(=O)N/N=C\c2ccc(-c3cccc(C(=O)O)c3)o2)c(C)c1	-28	-1	12*	-21
OC(CNCc1ccco1)Cn1c2ccc(Br)cc2c2cc(Br)ccc21 (configuration not stated)	29	-20	24*	1
O=C(NCc1ccccc1)c1ccc(CO)cc1	.	.	.	3
CCOC(=O)C1CCN(C(=O)C(C)(C)NC(=O)Nc2ccc(N(C)C)cc2)CC1	.	.	.	5
C#CCOCCOCCOCCNc1nc(N2CCN(C(=O)[C@H]([C@@H](C)CC)n3cc([C@@H](N)Cc4ccc(O)cc4)nn3)CC2)nc(N2CCN(C(=O)[C@H](CCCCN)n3cc([C@@H](N)CC(C)C)nn3)CC2)n1	97*	0	.	.
COC(=O)c1cc(-c2ccc(C)cc2)c(=O)n2c1CCC2	.	.	.	15
Cc1ccc(-c2nc3ncccn3c2NC(=O)c2ccc(F)cc2)cc1	.	.	.	-2
Cc1nn(C(C)(C)C)c(C)c1/C=N/OC(=O)Nc1ccc(Cl)cc1	9	-10	11*	5
OC(c1ccccc1)(c1ccccc1)C1CCN(CCCNc2cccc(Br)c2)CC1	.	.	.	-8
CCOC(=O)C1=C(c2ccccc2)c2ccccc2OC1C(=O)OCC (configuration not stated)	.	.	1	5
COc1ccc(OC)c(-c2cc(C(=O)Nc3ccccc3C(N)=O)c3ccccc3n2)c1	5	.	11*	-11
COc1ccc(-c2csc(Nc3ccc(C)cn3)n2)cc1	-2	-13	16*	-7
O=C(Nc1cccc(-c2csc(-c3ccccc3)n2)c1)c1cccs1	10	-12	24*	-24
Cc1cccc(-c2cccc3c4c([nH]c23)[C@@H]2C[C@H](N(C)C(=O)c3ccco3)[C@H]([C@H](C)O)C(=O)N2CC4)c1	.	.	.	-42
C=CCN(C(=O)[C@@H](C)[C@@H](O)c1ccc(Cl)cc1)c1ccccc1	.	.	.	2
C=C1C(=O)C=C2CN(C(=O)c3ccccc3)[C@@](Cc3ccc(F)cc3)(C(=O)OC)[C@@H]12	-25	-1	12*	.
COc1ccc(NS(=O)(=O)c2ccc3nc(COc4cccc5ccccc45)[nH]c3c2)cc1	-18	-4	17*	-42
Cc1ccc2c(c1)c1c3n2CCN(CC(N)=O)C3CCC1 (configuration not stated)	-5	12	0	-10
CC(C(=O)Nc1ccc(OCc2ccccc2)cc1)N1CCCC1 (configuration not stated)	-5	10	0	2
N#Cc1cccc(NC(=O)NCCc2c[nH]c3ccccc23)c1	1	-9	11*	-76
Cc1ccc(C)c(NC(=O)[C@@H]2CCCN2S(=O)(=O)c2cccc3cccnc23)c1	.	.	.	-2
O=C(CCCN1C(=O)/C(=C/c2ccco2)SC1=S)Nc1cccc(C(=O)O)c1	-12	64*	-2	-23
COc1cccc(C(=O)Nc2nnc(SCC(=O)Nc3ccc(NC(C)=O)cc3)s2)c1	-10	7	37*	-13

Screens as filed in PubChem.
